Measurements taken from PubChem BioAssay (NCATS).
Several values for one entry are separate records, joined by “and”; a condition that tells them apart may be missing. Equal values may be shown once. Records with an inconclusive call do not appear. Activity calls are given as the source filed them. Calls follow the shape of the dose curve; as a rule, active = well fitted curve in the direction sought with a large enough effect; inconclusive = small, poorly fitted or top-dose-only effect, or another doubt; inactive = no such curve, though single readings can be large; an effect the other way counts as inactive or inconclusive.

Legend:
HEK293 = assay: Cytotoxic Profiling of Annotated Libraries Using Quantitative High-Throughput Screening (AID 1296008); conditions: Five cell lines viability, CellTiter-Glo ATP luminescence, 48-72 h; max response: stronger effect = lower value; also: nearly all actives have a fitted effect of over 60% in size
Outline: (§1)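 Cells exposed to compounds for 48 or 72 hr at 37 degrees Celsius. Viability read as ATP-coupled luminescence with CellTiter-Glo after 10 min at room temperature.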

HaCat = assay: as above; conditions: Five cell lines viability, CellTiter-Glo ATP luminescence, 48-72 h; max response: stronger effect = lower value
Outline: as §1

KB-3-1 = assay: as above; conditions: Five cell lines viability, CellTiter-Glo ATP luminescence, 48-72 h; max response: stronger effect = lower value
Outline: as §1

NIH3T3 = assay: as above; conditions: Five cell lines viability, CellTiter-Glo ATP luminescence, 48-72 h; max response: stronger effect = lower value
Outline: as §1

UISO = assay: qHTS assay to identify novel small-molecules to repurpose for Merkel cell carcinoma treatment (AID 1296009); conditions: MCC and control cell lines, CellTiter-Glo viability, 72 h; series mostly up to 46 µM; also: nearly all actives have a fitted effect of over 60% in size
Outline: (§2)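 CellTiter-Glo luminescence after 72 hr compound exposure at 37 degree celsius gave cell viability. Libraries NPC and MIPE were run as 8- and 11-point dose responses; RLUs normalized to DMSO (negative) and no-cell (cytotoxicity) controls.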

C33A = assay: Primary qHTS to identify gynecologic anti-cancer compounds using libraries of approved drugs and bioactive compounds (AID 1345084); conditions: Gynecologic cancer cell panel viability, ATPlite luminescence, 48 h; series mostly up to 57.5 µM; also: nearly all actives have a fitted effect of over 55% in size
Outline: (§3)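 Five-concentration response, 48 h; readout is ATP-driven luciferase luminescence.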

CASKI = assay: as above; conditions: Gynecologic cancer cell panel viability, ATPlite luminescence, 48 h; series mostly up to 57.5 µM
Outline: as §3

Es-2 = assay: as above; conditions: Gynecologic cancer cell panel viability, ATPlite luminescence, 48 h; series mostly up to 57.5 µM
Outline: as §3

HeLa = assay: as above; conditions: Gynecologic cancer cell panel viability, ATPlite luminescence, 48 h; series mostly up to 57.5 µM
Outline: as §3

Hek293T = assay: as above; conditions: Gynecologic cancer cell panel viability, ATPlite luminescence, 48 h, control line for the selectivity index; series mostly up to 57.5 µM
Outline: as §3

JEG-3 = assay: as above; conditions: Gynecologic cancer cell panel viability, ATPlite luminescence, 48 h; series mostly up to 57.5 µM
Outline: as §3

MKL-1 = assay: qHTS assay to identify novel small-molecules to repurpose for Merkel cell carcinoma treatment (AID 1296009); conditions: MCC and control cell lines, CellTiter-Glo viability, 72 h; series mostly up to 46 µM; also: nearly all actives have a fitted effect of over 60% in size
Outline: as §2

MKL-2 = assay: as above; conditions: MCC and control cell lines, CellTiter-Glo viability, 72 h; series mostly up to 46 µM
Outline: as §2

WaGa = assay: as above; conditions: MCC and control cell lines, CellTiter-Glo viability, 72 h; series mostly up to 46 µM
Outline: as §2

MCC-13 = assay: as above; conditions: MCC and control cell lines, CellTiter-Glo viability, 72 h; series mostly up to 46 µM
Outline: as §2

CAOV3 = assay: Primary qHTS to identify gynecologic anti-cancer compounds using libraries of approved drugs and bioactive compounds (AID 1345084); conditions: Gynecologic cancer cell panel viability, ATPlite luminescence, 48 h; series mostly up to 57.5 µM; also: nearly all actives have a fitted effect of over 55% in size
Outline: as §3
% is scaled to controls: 0 for no effect and ±100 for the full control effect; potency is read from the fitted curve at half-maximal effect.

O=C(c1ccc(Nc2nccc(-c3cc4ccccc4s3)n2)cc1)N1CCC(N2CCCC2)CC1
inactive: Potency (C33A) | Potency (CASKI) | Potency (Es-2) | Potency (HeLa) | Potency (Hek293T) | Potency (JEG-3)
active: Potency (HEK293) 5.26 µM | Potency (HaCat) 23.5 µM | Potency (KB-3-1) 9.35 µM | Potency (NIH3T3) 26.4 µM and 23.1 µM | Potency (UISO) 18.7 µM

O=C(C=Cc1cccc(S(=O)(=O)Nc2ccccc2)c1)NO
active: Potency (HEK293) 19.1 µM | Potency (HaCat) 15.2 µM | Potency (KB-3-1) 6.05 µM | Potency (NIH3T3) 10.8 µM | Potency (MKL-1) 7.62 µM | Potency (MKL-2) 3.4 µM | Potency (UISO) 34 µM | Potency (WaGa) 3.03 µM

Cc1ccc(C(N)=O)cc1Nc1nccc(-c2cn(C(C)C)c3cnccc23)n1
inactive: Potency (JEG-3)
active: Potency (HEK293) 6.51 µM | Potency (HaCat) 23.5 µM | Potency (KB-3-1) 5.8 µM | Potency (NIH3T3) 10.5 µM | Potency (MKL-2) 20.9 µM | Potency (UISO) 4.18 µM | Potency (C33A) 3.16 µM | Potency (CASKI) 17.8 µM | Potency (HeLa) 25.1 µM | Potency (Hek293T) 17.8 µM

O=C(Nc1ncc(-c2cc(C(F)F)nn2-c2c(Cl)cccc2Cl)s1)C1CC1
inactive: max response (HaCat) -7.36% and -20.3%
active: Potency (HEK293) 1.05 µM | Potency (KB-3-1) 590 nM and 820 nM | Potency (NIH3T3) 1.18 µM and 1.46 µM | Potency (Es-2) 3.16 µM | Potency (HeLa) 2.51 µM

Cc1cc(N2CCOCC2)cc2[nH]c(-c3c(NC[C@@H](O)c4cccc(Cl)c4)cc[nH]c3=O)nc12
active: Potency (HEK293) 2.96 µM and 7.31 µM | Potency (HaCat) 4.18 µM and 5.8 µM | Potency (KB-3-1) 14.8 µM | Potency (NIH3T3) 7.43 µM and 13 µM | Potency (UISO) 1.32 µM
inactive: Potency (MKL-2) | Potency (C33A) | Potency (Es-2) | Potency (JEG-3)

CN[C@H]1CCc2cc(OC)c(OC)c(OC)c2-c2ccc(OC)c(=O)cc21
active: Potency (HEK293) 0.0015 µM | Potency (KB-3-1) 3.7 nM and 46.1 nM | Potency (MCC-13) 0.0209 µM
inactive: max response (HaCat) -10.1%

C[C@]1(CO)CN(c2cc(C(=O)Nc3ccc4c(c3)-c3c(c(C(N)=O)nn3-c3ccc(F)cc3)CC4)c(Cl)cn2)C[C@@]1(C)CO
inactive: max response (KB-3-1) -15.8% | max response (NIH3T3) -26% | Potency (CAOV3) | Potency (HeLa) | Potency (Hek293T) | Potency (JEG-3)
active: Potency (HEK293) 4.69 µM and 9.2 µM | Potency (HaCat) 13.2 µM | Potency (UISO) 9.35 µM | Potency (WaGa) 18.7 µM
